# Legend:
# Test in all cases: PBM binding z-score (relative to random genomic background probes); higher = stronger binding; sequences stand for … in GC…GCGATTGACAGCGTAGAATGAAGG
# [1] = test system: FXR:RXRa (NR concentration 270 nM, RXRa partner concentration 90 nM)
# Procedure, shortened: (§1)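 Binding buffer was PBS pH 7.4 with 2% milk, 0.02% Triton X-100, 1 mM DTT, 0.2 mg/mL BSA and 0.4 mg/ml salmon testes DNA. In it, ligand-free nuclear receptor dimers were incubated 1 h on custom Agilent 4×180K protein-binding microarrays carrying double-stranded probes. Antibodies against each partner (one per run) detected binding, and z-scores were calculated against random background probes after regression normalization of scanned fluorescence.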
# [2] = test system: LXRa:RXRa (NR concentration 270 nM, RXRa partner concentration 90 nM)
# Procedure, shortened: as §1
# [3] = test system: LXRa homodimer (NR concentration 270 nM)
# Procedure, shortened: as §1
# [4] = test system: LXRb:RXRa (NR concentration 270 nM, RXRa partner concentration 90 nM)
# Procedure, shortened: as §1
# [5] = test system: LXRb homodimer (NR concentration 270 nM)
# Procedure, shortened: as §1
# [6] = test system: PPARa:RXRa (NR concentration 270 nM, RXRa partner concentration 90 nM)
# Procedure, shortened: as §1
# [7] = test system: PPARg:RXRa (NR concentration 180 nM, RXRa partner concentration 90 nM)
# Procedure, shortened: as §1
# [8] = test system: PPARg:RXRa 270nM:90nM, anti-RXR (NR concentration 270 nM, RXRa partner concentration 90 nM)
# Procedure, shortened: as §1
# [9] = test system: PPARg:RXRa 30nM:10nM, anti-RXR (NR concentration 30 nM, RXRa partner concentration 10 nM)
# Procedure, shortened: as §1
# [10] = test system: PPARg:RXRa 90nM:30nM, anti-RXR (NR concentration 90 nM, RXRa partner concentration 30 nM)
# Procedure, shortened: as §1
# [11] = test system: PPARg:RXRa DBDmut IVT, anti-RXR (DBD mutation: RXRa K156A/R161A, NR concentration 270 nM, RXRa partner concentration 90 nM)
# Procedure, shortened: as §1
# [12] = test system: PPARg:RXRa IVT, anti-PPARg (NR concentration 270 nM, RXRa partner concentration 90 nM)
# Procedure, shortened: as §1
# [13] = test system: PPARg DBDmut:RXRa IVT, anti-PPARg (DBD mutation: PPARg1 K132A/R137A, NR concentration 270 nM, RXRa partner concentration 90 nM)
# Procedure, shortened: as §1
# [14] = test system: PPARg DBDmut IVT, anti-PPARg (DBD mutation: PPARg1 K132A/R137A, NR concentration 270 nM)
# Procedure, shortened: as §1
# [15] = test system: PPARg homodimer (NR concentration 180 nM)
# Procedure, shortened: as §1
# [16] = test system: PXR:RXRa (NR concentration 270 nM, RXRa partner concentration 90 nM)
# Procedure, shortened: as §1
# [17] = test system: PXR homodimer (NR concentration 270 nM)
# Procedure, shortened: as §1
# [18] = test system: RARa:RXR (NR concentration 270 nM, RXRa partner concentration 90 nM)
# Procedure, shortened: as §1
# [19] = test system: RARa homodimer (NR concentration 270 nM)
# Procedure, shortened: as §1
# [20] = test system: RARb:RXRa (NR concentration 270 nM, RXRa partner concentration 90 nM)
# Procedure, shortened: as §1
Sequence,PBM binding z-score [1],PBM binding z-score [2],PBM binding z-score [3],PBM binding z-score [4],PBM binding z-score [5],PBM binding z-score [6],PBM binding z-score [7],PBM binding z-score [8],PBM binding z-score [9],PBM binding z-score [10],PBM binding z-score [11],PBM binding z-score [12],PBM binding z-score [13],PBM binding z-score [14],PBM binding z-score [15],PBM binding z-score [16],PBM binding z-score [17],PBM binding z-score [18],PBM binding z-score [19],PBM binding z-score [20]
CCTACTGGGCCAAAAAAGTCATTGATGCCGATAA,-0.316,-0.318,-0.289,-0.181,-0.774,0.404,0.271,0.686,-0.0301,0.41,3.32,2.23,-0.158,-0.274,0.205,-0.303,-0.213,-0.0727,-0.0226,0.134
AGAATGAGGTTAAGATCAAGGAAACAGAATACAT,1.93,1.78,0.0429,1.71,-0.221,3.67,2.49,2.3,0.939,1.76,2.65,2.43,1.67,0.683,0.598,1.13,0.0373,1.75,0.928,1.88
TATACAGGGTCAAAGGCCCGAGTACGAATGTCGA,6.5,6.07,1.91,4.39,2,5.84,6.14,6.28,2.84,5.12,1.95,4.09,1.37,0.769,1.13,3.57,0.0932,4.41,0.102,4.33
ACAGACAGATGATGAAGGTAACTCAGGCTATCAT,0.128,-0.0336,0.0406,0.0281,0.222,-0.128,0.719,-0.0905,0.15,-0.00308,-0.169,-0.00444,1.17,0.707,0.677,-0.0799,0.468,0.101,0.591,0.13
GGAACGAGGGCACTCGAGTTGATAGCATGGCGAT,0.375,2.3,-0.535,-0.145,-0.549,1.4,1.27,0.984,-0.139,0.362,4.02,3.11,0.411,-0.728,-0.479,2.52,-0.193,0.513,-0.815,1.93
GCAGGCAGGTGAAACGCAGGTAACTCAGGGTGGC,0.782,0.881,-0.513,-0.67,-0.423,0.341,0.206,-0.46,-0.909,-0.6,1.12,0.912,-1,-1.1,-0.662,-0.0371,-1.2,0.429,-0.796,0.562
ATCTAAAGGTCGTGAGGTGAGTATACAGAAAGGC,5.84,5.04,1.01,3.73,1.12,5.2,4.73,4.73,2.02,3.72,1.12,2.89,1.3,1.74,2.21,3.4,0.645,4.46,1.13,4.15

# Reference: the supplement of paper PMC6555819
